Where “and” joins values, the source holds several entries; their conditions need not be identical. Equal entries are not always repeated. In all, about 5,500 compounds went through this assay and about 2,000 (36%) were called active. Not shown: some 18% with an inconclusive outcome. No stated cut-off is given here; in the data, active means normalized growth mostly below about 0.91 (no sharp cut-off); inconclusive means no clear call, values can overlap the other calls; inactive means mostly above about 0.92. The list shows a part of the results.
Test: chemical genetic growth profiling, strain panel (AID 1159580);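 further: tested at 20 µM; growth read once vehicle control cultures reached saturation at 30 °C; 1 = growth at the plate median or of vehicle wells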
Settings: growth OD

Measured: normalized growth

Cn1c(=O)c2[nH]c(C3CCCC3)nc2n(C)c1=O
inactive: S. cerevisiae deletion strains, locus YJR075W, strain HOC1, stronger effect = lower value 1.01 and 1.04 | S. cerevisiae deletion strains, locus YKL009W, strain mrt4, stronger effect = lower value 1 | S. cerevisiae deletion strains, locus YKL068W, stronger effect = lower value 1.02 | S. cerevisiae deletion strains, locus YKL085W, strain MDH1 (second series), stronger effect = lower value 1.05 | S. cerevisiae deletion strains, locus YKL085W, strain MDH1, stronger effect = lower value 1.05 | S. cerevisiae deletion strains, locus YKL160W, strain elf1, stronger effect = lower value 0.983 | S. cerevisiae deletion strains, locus YKL190W, strain CNB1, stronger effect = lower value 1.02 | S. cerevisiae deletion strains, locus YKR001C, strain vps1, stronger effect = lower value 1 | S. cerevisiae deletion strains, locus YKR026C, strain gcn3, stronger effect = lower value 1 | S. cerevisiae deletion strains, locus YKR091W, strain srl3, stronger effect = lower value 0.991 | S. cerevisiae deletion strains, locus YLL001W, strain dnm1, stronger effect = lower value 0.97 | S. cerevisiae deletion strains, locus YLL026W, stronger effect = lower value 0.989 | S. cerevisiae deletion strains, locus YLL041C, strain sdh2, stronger effect = lower value 0.988 | S. cerevisiae deletion strains, locus YLR027C, strain aat2, stronger effect = lower value 0.995 | S. cerevisiae deletion strains, locus YLR039C, strain RIC1, stronger effect = lower value 0.966 | S. cerevisiae deletion strains, locus YLR058C, strain SHM2, stronger effect = lower value 1.01 | S. cerevisiae deletion strains, locus YLR102C, strain apc9, stronger effect = lower value 0.999 | S. cerevisiae deletion strains, locus YLR113W, strain HOG1, stronger effect = lower value 1 | S. cerevisiae deletion strains, locus YLR221C, strain rsa3, stronger effect = lower value 0.988 | S. cerevisiae deletion strains, locus YLR258W, strain gsy2, stronger effect = lower value 0.972 | S. cerevisiae deletion strains, locus YLR262C, strain YPT6 (second series), stronger effect = lower value 0.997 | S. cerevisiae deletion strains, locus YLR262C, strain YPT6, stronger effect = lower value 1.04 | S. cerevisiae deletion strains, locus YLR268W, strain sec22, stronger effect = lower value 0.988 | S. cerevisiae deletion strains, locus YLR320W, strain mms22, stronger effect = lower value 0.989 | S. cerevisiae deletion strains, locus YLR330W, strain CHS5, stronger effect = lower value 1.01 | S. cerevisiae deletion strains, locus YLR342W, strain FKS1 (second series), stronger effect = lower value 1 | S. cerevisiae deletion strains, locus YLR342W, strain FKS1, stronger effect = lower value 0.986 | S. cerevisiae deletion strains, locus YLR357W, strain rsc2, stronger effect = lower value 0.954 | S. cerevisiae deletion strains, locus YLR370C, strain arc18, stronger effect = lower value 0.997 | S. cerevisiae deletion strains, locus YLR371W, strain rom2, stronger effect = lower value 0.997 | S. cerevisiae deletion strains, locus YLR384C, strain iki3, stronger effect = lower value 0.986 | S. cerevisiae deletion strains, locus YLR418C, strain cdc73, stronger effect = lower value 0.989 | S. cerevisiae deletion strains, locus YML016C, strain PPZ1, stronger effect = lower value 1.02 | S. cerevisiae deletion strains, locus YML032C, strain rad52, stronger effect = lower value 0.99 | S. cerevisiae deletion strains, locus YML120C, strain ndi1, stronger effect = lower value 0.992 | S. cerevisiae deletion strains, locus YML124C, strain tub3, stronger effect = lower value 0.998 | S. cerevisiae deletion strains, locus YMR058W, strain fet3, stronger effect = lower value 1 | S. cerevisiae deletion strains, locus YMR078C, strain ctf18, stronger effect = lower value 0.996 | S. cerevisiae deletion strains, locus YMR125W, strain sto1, stronger effect = lower value 0.979 | S. cerevisiae deletion strains, locus YMR129W, stronger effect = lower value 0.999 | S. cerevisiae deletion strains, locus YMR205C, strain PFK2, stronger effect = lower value 0.988 | S. cerevisiae deletion strains, locus YMR223W, strain ubp8, stronger effect = lower value 0.989 | S. cerevisiae deletion strains, locus YMR231W, strain pep5, stronger effect = lower value 0.988 | S. cerevisiae deletion strains, locus YMR263W, strain SAP30, stronger effect = lower value 1.02 and 0.995 | S. cerevisiae deletion strains, locus YMR307W, strain GAS1, stronger effect = lower value 1.05 and 1.01 | S. cerevisiae deletion strains, locus YNL067W, strain RPL9B, stronger effect = lower value 1.02 | S. cerevisiae deletion strains, locus YNL071W, strain lat1, stronger effect = lower value 0.997 | S. cerevisiae deletion strains, locus YNL128W, strain TEP1, stronger effect = lower value 1.01 and 0.993 | S. cerevisiae deletion strains, locus YNL153C, strain GIM3, stronger effect = lower value 1.01 and 0.975 | S. cerevisiae deletion strains, locus YNL175C, strain NOP13, stronger effect = lower value 0.977 | S. cerevisiae deletion strains, locus YNL183C, strain NPR1, stronger effect = lower value 0.942 | S. cerevisiae deletion strains, locus YNL197C, strain WHI3, stronger effect = lower value 0.935 | S. cerevisiae deletion strains, locus YNL209W, strain ssb2, stronger effect = lower value 0.996 | S. cerevisiae deletion strains, locus YNL224C, strain SQS1, stronger effect = lower value 0.989 | S. cerevisiae deletion strains, locus YNL233W, strain BNI4, stronger effect = lower value 1.01 | S. cerevisiae deletion strains, locus YNL248C, strain rpa49, stronger effect = lower value 0.968 | S. cerevisiae deletion strains, locus YNL250W, strain rad50, stronger effect = lower value 1 | S. cerevisiae deletion strains, locus YNL271C, strain bni1, stronger effect = lower value 0.989 | S. cerevisiae deletion strains, locus YNL298W, strain CLA4, stronger effect = lower value 0.998 | S. cerevisiae deletion strains, locus YNL307C, strain MCK1, stronger effect = lower value 0.996 | S. cerevisiae deletion strains, locus YNL322C, strain KRE1 (second series), stronger effect = lower value 0.985 | S. cerevisiae deletion strains, locus YNL322C, strain KRE1, stronger effect = lower value 1.01 | S. cerevisiae deletion strains, locus YNR049C, strain mso1, stronger effect = lower value 0.994 | S. cerevisiae deletion strains, locus YNR052C, strain pop2, stronger effect = lower value 1 | S. cerevisiae deletion strains, locus YOL006C, strain TOP1, stronger effect = lower value 1.05 | S. cerevisiae deletion strains, locus YOL012C, strain htz1 0.701 | S. cerevisiae deletion strains, locus YOL147C, strain pex11, stronger effect = lower value 0.986 | S. cerevisiae deletion strains, locus YOR001W, strain rrp6, stronger effect = lower value 0.989 | S. cerevisiae deletion strains, locus YOR061W, strain CKA2, stronger effect = lower value 1.01 | S. cerevisiae deletion strains, locus YOR069W, strain VPS5, stronger effect = lower value 1.01 | S. cerevisiae deletion strains, locus YOR070C, strain gyp1, stronger effect = lower value 0.998 | S. cerevisiae deletion strains, locus YOR080W, strain dia2, stronger effect = lower value 0.985 | S. cerevisiae deletion strains, locus YOR083W, strain WHI5 (second series), stronger effect = lower value 0.977 | S. cerevisiae deletion strains, locus YOR083W, strain WHI5, stronger effect = lower value 0.99 | S. cerevisiae deletion strains, locus YOR106W, strain vam3, stronger effect = lower value 0.991 | S. cerevisiae deletion strains, locus YOR136W, strain idh2, stronger effect = lower value 0.988 | S. cerevisiae deletion strains, locus YOR144C, strain elg1, stronger effect = lower value 0.998 | S. cerevisiae deletion strains, locus YOR184W, strain ser1, stronger effect = lower value 0.981 | S. cerevisiae deletion strains, locus YOR231W, strain MKK1, stronger effect = lower value 0.981 | S. cerevisiae deletion strains, locus YOR265W, strain rbl2, stronger effect = lower value 1 | S. cerevisiae deletion strains, locus YOR270C, strain vph1, stronger effect = lower value 1.02 | S. cerevisiae deletion strains, locus YOR290C, strain snf2, stronger effect = lower value 0.925 | S. cerevisiae deletion strains, locus YOR316C, strain cot1, stronger effect = lower value 0.999 | S. cerevisiae deletion strains, locus YPL051W, strain arl3, stronger effect = lower value 0.992 | S. cerevisiae deletion strains, locus YPL055C, strain LGE1, stronger effect = lower value 1.02 | S. cerevisiae deletion strains, locus YPL078C, strain atp4, stronger effect = lower value 0.997 | S. cerevisiae deletion strains, locus YPL106C, strain sse1, stronger effect = lower value 0.985 | S. cerevisiae deletion strains, locus YPL240C, strain hsp82, stronger effect = lower value 0.983 | S. cerevisiae deletion strains, locus YPL241C, strain CIN2, stronger effect = lower value 1.04 and 1.01 | S. cerevisiae deletion strains, locus YPL256C, strain CLN2, stronger effect = lower value 0.953 | S. cerevisiae deletion strains, locus YPR119W, strain clb2, stronger effect = lower value 0.997 | S. cerevisiae deletion strains, locus YPR141C, strain kar3, stronger effect = lower value 0.997 | S. cerevisiae deletion strains, locus YPR163C, strain tif3, stronger effect = lower value 0.998 | S. cerevisiae deletion strains, locus YPR167C, strain met16, stronger effect = lower value 0.997 | S. cerevisiae deletion strains, strain wtn01, stronger effect = lower value 1.01 | S. cerevisiae strains, strain wild type, stronger effect = lower value 1.01

— PubChem BioAssay AID1159580 (chemical genetic matrix, 2015)
